Compounds with a hit are over-represented: about 3.4% of the library has one in this group of screens.
TEAD-YAP inh = TEAD-YAP interaction inhibition; HEK-TIYL cells, TEAD-Gal4/YAP UAS-luciferase luminescence; inhibition, % at 9.12 µM; 1.4% of 640,000 active; AID 1259422; in the data active means inhibition above about 32%;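 further: 0% = median of test compound wells and 100% = reference inhibitor wells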
MITF inh = inhibitors of human MITF; O75030; AlphaScreen MITF homodimerization, bead proximity signal; inhibition, % at 2.6 µM; 0.91% of 650,000 active; AID 1259374; in the data active means inhibition above about 50%;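 further: 0% = vehicle wells with protein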
FBW7 activator = activators of human E3 ligase FBW7; AlphaScreen FBW7–phospho-cyclin E peptide binding, activator screen; normalized activity (activation), % at 26.1 µM; 0.13% of 650,000 active; AID 1259310; in the data active means normalized activity above about 1.9%;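 further: purified mutant Fbw7 with reduced substrate affinity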
Target sequence (Q969H0 whole entry, looked up): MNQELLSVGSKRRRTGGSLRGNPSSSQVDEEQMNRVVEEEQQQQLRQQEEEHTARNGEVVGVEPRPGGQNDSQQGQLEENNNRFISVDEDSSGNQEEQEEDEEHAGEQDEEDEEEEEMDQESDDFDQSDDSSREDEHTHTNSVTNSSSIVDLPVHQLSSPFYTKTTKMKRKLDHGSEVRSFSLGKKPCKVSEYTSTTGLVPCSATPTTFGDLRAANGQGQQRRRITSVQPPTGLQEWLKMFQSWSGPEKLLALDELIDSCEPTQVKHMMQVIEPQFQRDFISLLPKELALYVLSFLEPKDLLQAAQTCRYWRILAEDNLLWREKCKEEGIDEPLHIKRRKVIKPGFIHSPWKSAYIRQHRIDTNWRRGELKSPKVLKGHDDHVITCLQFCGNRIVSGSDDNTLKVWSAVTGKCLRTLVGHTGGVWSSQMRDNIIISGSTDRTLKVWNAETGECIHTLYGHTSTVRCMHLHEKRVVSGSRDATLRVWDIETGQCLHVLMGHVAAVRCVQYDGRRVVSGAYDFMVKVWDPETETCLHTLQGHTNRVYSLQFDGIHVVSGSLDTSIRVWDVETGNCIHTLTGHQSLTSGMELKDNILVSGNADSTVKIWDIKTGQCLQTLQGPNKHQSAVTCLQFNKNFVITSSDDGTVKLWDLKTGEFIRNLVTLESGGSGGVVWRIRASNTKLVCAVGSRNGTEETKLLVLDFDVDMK
GPR151 ag = activates the human receptor GPR151. PathHunter beta-arrestin GPR151 cells, luminescence. 1% of 650,000 active. Q8TDV0. activation, % at 11.2 µM; in the data active means activation above about 4.9%;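 further: 0% = median of compound wells and 100% = cells with positive control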
The depositor's hits bear a star; nt = no result given.

SMILES	TEAD-YAP inh	MITF inh	FBW7 activator	GPR151 ag
CCCNc1ccc2ncc(-c3ccc(O)cc3)n2n1	77*	-27	0	-1
COc1cccc(OC)c1CN1CCc2nnc(CCNC(=O)C3CCC3)n2CC1	-2	16	0	0
C=CCN1C(=O)/C(=C\c2sccc2C)C(C(=O)OC)=C1C	9	16	0	0
c1ccc2c(c1)CCN(c1nc3ncnc(Nc4ccc(N5CCOCC5)cc4)c3[nH]1)C2	53*	-1	0	-2
CCCCNC(=O)c1cc(-c2cccc(OC)c2)on1	-45	-6	0	-2
CN(C)C(=O)C(=O)Nc1ccc(Cl)c(C(=O)N2CCC(Oc3ccc(F)cc3)CC2)c1	47*	8	0	0
O=C(O)C1CCCN(c2nn3cc(-c4ccc(F)cc4)nc3s2)C1 (configuration not stated)	85*	-5	0	-13
Cc1ccc(/C=C2\SC(=S)N(CCCC(=O)OCCN(C)C)C2=O)cc1	93*	14	-1	4
CNC1=C(N2CCCCC2)C(=O)c2ccccc2C1=O	94*	13	1	-3
O=C(O)c1cc2c3c(c1)C1CC=CC1C(c1ccc(Br)cc1)N3CC1CC=CC21 (configuration not stated)	-6	72*	0	-1
O=C1C(C=NC2CCCCCC2)=C(O)c2ccccc21	15	-8	1	-3
Cc1nc2ccccc2nc1CN1CCC2(CC1)CC2C(=O)N(C)Cc1cscn1 (configuration not stated)	7	16	0	0
CC(=O)Nc1ccc(Nc2nc(N3CCc4ccccc4C3)nc3c2ncn3-c2ccsc2)cc1	40*	10	0	-3
O=C(O)CCCc1nc(-c2ccccc2Cl)no1	-1	24	0	1
CC1(C)CC(=O)C2=C(C1)Nc1ccccc1NC2c1ccc(-c2ccccc2)cc1 (configuration not stated)	21	-1	0	2
COc1cncc(-c2cnc3ccc(NC4CCOCC4)nn23)c1	42*	11	0	1
O=C(N/N=C/c1ccc2ccccc2c1)c1ccc(O)cc1O	37*	-7	0	3
Cc1cc(Nc2ccc(N3CCOCC3)cc2)nc(Nc2ccc(N3CCOCC3)cc2)n1	5	33	0	-2
CC(=O)Nc1cc(F)cc(-c2ccnc(Nc3ccc(-n4nc(C)nc4C)cc3)n2)c1	45*	9	0	0
Cc1nc(NCc2ccncc2)cc(-c2ccccc2F)n1	-5	5	0	0
CNC(=O)c1ccccc1Nc1cc(NC(=O)Cc2ccccc2OC)ncc1C(F)(F)F	83*	18	0	-1
O=C(CC1C(=O)NCCN1Cc1ccc2ccccc2c1)NC1CCOCC1 (configuration not stated)	10	7	0	0
c1ccc(-n2ncc3c(NC4CCCCCCCCCCC4)ncnc32)cc1	-5	31	0	1
Cc1oc(C)c(S(=O)(=O)N2CCCC2)c1C(=O)Nc1cccnc1	0	6	0	3
O=C(Cc1ccccc1)Nc1ccc(-c2nc3cccnc3s2)cc1	-17	8	0	0
SMILES	TEAD-YAP inh	MITF inh	FBW7 activator	GPR151 ag
CCN(CC)C(=O)c1c(NC(=O)c2cccs2)sc2c1CCC2	36*	18	0	0
Cc1cc(C(F)F)n2ncc(C(=O)NC3(c4ccc5c(c4)OCO5)CCCC3)c2n1	8	13	1	-1
CCC(=O)NC(c1ccc(OC)cc1)c1c(O)ccc2ccccc12 (configuration not stated)	52*	-12	0	0
CC(C)(C)Nc1ncnc2c1cnn2-c1ccccc1	45*	3	0	-1
CCCc1nnc2sc(NC(=O)c3ccco3)nn12	-7	-5	0	0
CCCCOc1ccccc1C(=O)NNC(=S)NC(C)=O	16	38	-1	-1
Cc1ccnc(NC(=O)c2ccc(N3CCCCS3(=O)=O)cc2)c1	88*	1	0	-9
CCC(=O)Oc1ccc(C(=O)Nc2ccc(C)cc2Br)cc1	50*	-2	0	0
c1cc(-n2cnc3c(NC4CC4)nc(N4CCOCC4)nc32)cs1	56*	-1	0	-1
CC1=C(C(=O)NC2CCCc3c2cnn3-c2ccc(F)cc2F)OCCO1 (configuration not stated)	30	8	0	0
CC(=O)c1cccc(-c2nc(NCCCN3CCCC3=O)c3ncn(C(C)C)c3n2)c1	44*	-4	0	-1
NC(=O)NC(CC(=O)NNC(=O)c1ccco1)c1ccc(Cl)cc1 (configuration not stated)	-8	7	1	0
COc1cccc(CN2C[C@H](Sc3ccccn3)C[C@H]2C(=O)N(C)C)c1	0	3	0	-1
O=C(C1CC1)N1CCC(O)(c2ccccn2)CC1	-4	1	0	1
CCOc1ccc(-c2cc(C(=O)N/N=C/c3ccc(F)cc3)[nH]n2)cc1	41*	-6	0	-1
Oc1c(C(c2ccc(Cl)cc2)N2CCCCC2)ccc2cccnc12 (configuration not stated)	71*	3	-2	-1
COc1ccc(-c2c(C)oc3cc(OS(C)(=O)=O)ccc3c2=O)cc1OC	34*	13	0	-1
O=C(Nc1nc2ccc(F)cc2s1)c1ccccc1[N+](=O)[O-]	-14	6	0	3
CC(C)NC(=O)/C(=C/c1ccccc1F)NC(=O)c1ccccc1	2	14	0	0
Oc1c(CN2CCOCC2)ccc2ccccc12	5	13	0	0
CN(CC(=O)NCCc1ccccc1)S(=O)(=O)c1ccc2c(c1)CCC(=O)N2	-5	7	1	-1
COc1cccc(/C=N/Nc2cc(-n3cc(C)cn3)ncn2)c1O	88*	73*	0	-2
CCOc1ccc2nc(N3CCC(C(=O)Nc4cccc(C(C)=O)c4)CC3)sc2c1	69*	19	1	1
CC(C)n1c(/C=N/Nc2nc3ccccc3[nH]2)nc2ccccc21	37*	11	0	0

Screening data from PubChem BioAssay.
